Screening results deposited in PubChem BioAssay by National Center for Advancing Translational Sciences (NCATS).
pAkt inh: HTS Assay for Inhibitors of Akt Phophorylation: Primary Screen. AID 651550, 2012. Neuro2A IGF-stimulated pAkt S473 HTRF, 20 min; hits give low values. 360,000 compounds, 0.32% hits. activity change, % for hits at 50 µM; in the data active = activity change below about -80%; inconclusive = mostly about -51% to -80%; also: % is scaled to controls: 0 for no effect and ±100 for the full control effect
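Neuro2A cells (4,500/well, DMEM with 0.5% FBS) were treated with compound at a single 50 µM final concentration, stimulated with 6 nM IGF for 20 min at 37 °C, and lysed. Phospho-Akt Ser473 was read by HTRF as 665/615 ratio ×10^4.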
FUS suppressor: qHTS for Suppressors of FUS Proteinopathy: Primary screen using FUS-linked yeast assay | S. cerevisiae FUS-expressing, growth rescue, OD600, 24 h | Potency, µM (titrated, usually from 76.6 µM), hits mostly activators | 390,000 compounds, 0.24% hits | AID 1347120, 2019;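 also: potency is read from the fitted curve at half-maximal effect; plate controls were DMSO vehicle for no effect and reference control for full effect; nearly all actives have a fitted effect of over 55% in size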
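Read-out: OD at 600 nm after 24hr at 30C, reporting rescue of FUS-induced yeast toxicity. Cells at OD 0.005 in galactose (2%) minimal medium; compounds tested in a dilution series; CP55940 titration from 92uM final as control.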
Abeta rescue: qHTS for compounds that reverse cellular toxicity of Amyloid beta (A-beta) peptide in yeast: Primary Screen; 410,000 compounds, 0.063% hits; Potency, µM (doses to about 46.1 µM), hits mostly activators; yeast expressing A-beta42, growth rescue, OD600, 48 h; response scale: 0% DMSO, 100% iron-clioquinol control; also: potency is read from the fitted curve at half-maximal effect; nearly all actives have a fitted effect of over 55% in size
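Yeast growth medium received pinned compounds, then yeast cells expressing toxic A-beta were added; plates incubated at 30 C for 48 hr. Growth read as absorbance at 600 nm, normalized to DMSO and equimolar FeCl3 plus clioquinol controls.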
aSyn rescue: qHTS of alpha-syn Inhibitors | Yeast expressing alpha-synuclein, growth rescue, BacTiter-Glo, 24 h | Potency, µM (series often up to 46.1 µM), for inactives: top-dose growth rescue (activation), usual class: activators | 370,000 compounds, 0.14% hits; also: potency is read from the fitted curve at half-maximal effect; % of control where 0% means no effect; nearly all actives have a fitted effect of over 65% in size
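Screening used galactose-induced yeast with toxic alpha-synuclein levels, exposed to compound for 24 hr at 30 deg C. Cell growth, read with BacTiter-Glo luminescence, gave the measured signal.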
TDP-43 yeast inh: qHTS of TDP-43 Inhibitors; Potency, µM (series often up to 46.1 µM), for inactives: at the highest dose growth rescue (activation), most hits filed as activators; 410,000 compounds, 1.8% hits; TDP-43 expressing yeast growth rescue, BacTiter-Glo, 24 h; also: potency is read from the fitted curve at half-maximal effect; % of control where 0% means no effect; nearly all actives have a fitted effect of over 50% in size
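In this qHTS, compounds that restore growth of yeast expressing TDP-43 appear as activators. Cells (OD600=0.02, galactose medium, raffinose-pregrown) are incubated with compound 24 hr at 30 deg C and growth is quantified by BacTiter-Glo.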
Starred values were filed as active, the others as inactive; i = inactive; ? = inconclusive; . = no result shown; [ ] = another dose, or the depositor's remark. In the library only some 2.3% were active in any assay of this set; here they are far more common. Unless noted, calls follow the shape of the dose curve; as a rule, active = well fitted curve in the direction sought with a large enough effect; inconclusive = small, poorly fitted or top-dose-only effect, or another doubt; inactive = no such curve, though single readings can be large; an effect the other way counts as inactive or inconclusive.

SMILES | pAkt inh | FUS suppressor | Abeta rescue | aSyn rescue | TDP-43 yeast inh
COc1ccc(NC(=O)C2CCCN2S(=O)(=O)c2cccc3cccnc23)c(OC)c1 (centres undefined) | i | i | i | 0% | 2.5µM*
C[C@@H](C(=O)NCCc1ccccc1F)N1C(=O)N2CCc3c([nH]c4ccccc34)[C@@]2(C)C1=O | i | i | i | ? | 12%
CCS(=O)(=O)c1ncc(Cl)c(C(=O)N2CCN(c3ccc(OC)cc3)CC2)n1 | . | i | i | . | 13µM*
COc1ccc(OCCn2cc(C=O)c3ccccc32)cc1 | i | i | i | -8% | 10µM*
C=CCOc1ccc2c(c1)C(=NO)c1cc(OCC=C)ccc1-2 | i | i | i | -19% | 0%
O=C(COC(=O)c1nc(Cl)ccc1Cl)Nc1ccc(Cl)cc1 | i | i | i | 0% | 16µM*
CC1CCC(C(O)(C(=O)O)C2CCCCC2)CC1C (centres undefined) | i | . | i | 14% | 18µM*
O=C(Nc1c(F)cc(F)cc1Br)c1cc(-c2ccc(O)cc2)on1 | i | i | i | -20% | 11µM*
Cc1cc(N)n2ncc(-c3ccc(F)cc3)c2n1 | i | i | i | 3% | 19%
N#Cc1nc(N2CCCCC2)nc(N(c2ccccc2)c2ccccc2)n1 | . | . | . | -1% | .
Cc1ccccc1CNC(=O)Nc1cccs1 | i | i | i | -4% | 0%
O=[N+]([O-])c1cccc(NC(=S)N2CCCC2)c1 | i | i | i | 0% | -4%
Cc1cc(C)nc(NC(=O)Cc2ccc(Cl)cc2)c1 | i | i | i | -7% | 18µM*
O=C(Oc1ccc(/C=N/Nc2ccccc2)cc1)c1ccccc1 | i | i | i | -4% | -5%
O=[N+]([O-])c1cc([N+](=O)[O-])c2c(=Nc3ccccc3)n(-c3ccccc3)n(O)c2c1 | i | i | i | -7% | 13µM*
COc1ccc(C)cc1NC(=O)Cn1c(=O)cc(C)c2c(C)nn(C)c21 | . | i | i | . | 10%
CCCn1nc(C(=O)Nc2nc(-c3ccccn3)cs2)c2ccccc2c1=O | i | i | 10µM* | -6%[1.84 µM] | ?
CSc1ccc(CCNc2ncnc3onc(C)c23)cc1 | . | i | i | . | ?
c1ccc(-c2onc3cc4c(cc23)OCCO4)cc1 | i | i | i | -1% | 35µM*
CCSc1ncc(Cl)c(C(=O)N(Cc2ccccc2)Cc2ccco2)n1 | . | i | i | . | 18%
COc1ccccc1-c1cc(NC(C)=O)c2ncc(-c3ccccc3)n2c1 | i | i | i | 25% | ?
COc1cccc(C(=O)NCCSCc2c(F)cccc2Cl)c1 | i | i | i | 13% | 11µM*
Clc1cccc(CNc2ccn3nc(-c4ccc(OCCN5CCOCC5)cc4)cc3n2)c1 | i | i | i | ? | 0%
CCOC(=O)CCCCCC(=O)Nc1ccc2c(c1)C(=O)N([C@@H](C)CO)C[C@H](C)[C@H](CN(C)C(=O)Nc1ccc(F)cc1)OCCCC[C@H](C)O2 | i | 22µM* | i | 0% | 27%
Cc1ccc(O)c(N=NC2=C(O)CC(C)(C)CC2=O)c1 | i | . | ? | 7.1µM* | 12%
SMILES | pAkt inh | FUS suppressor | Abeta rescue | aSyn rescue | TDP-43 yeast inh
CCn1c(C)nc2cc(C(=O)NNS(=O)(=O)c3c(C)c(C)cc(C)c3C)ccc21 | -120%* | i | i | 4% | 3%
Cc1nc2nncn2c(NCc2ccc(Cl)cc2)c1C | . | i | i | . | 0%
Cn1ccc2c(-c3ccc(C(F)(F)F)cc3)cc3c(c21)C1CCC3O1 (centres undefined) | i | i | ? | -24% | 8.9µM*
Cc1ccc2oc(=O)n(Cc3ccccc3Cl)c2c1 | . | i | i | . | 22%
CNS(=O)(=O)c1cn(CC(=O)Nc2ccc(OC)c(Cl)c2)cc1S(=O)(=O)NC | . | i | i | . | 8%
CCOc1ccc(NC(=O)CN(C)Cc2cc(=O)n3c(-c4ccccc4)csc3n2)cc1OCC | i | 18µM* | i | -3% | 0%
COc1ccc(-c2nn(-c3ccc(C)cc3)c3c2cnc2ccc(C)cc23)cc1OC | . | i | i | . | 22%
Cc1cc(F)ccc1S(=O)(=O)Nc1ccc2oc3c(c2c1)CC(C)CC3 (centres undefined) | . | i | i | . | 35µM*
CCCn1c(=O)c2ccccc2n2c(Sc3nnnn3-c3ccccc3)nnc12 | i | i | i | -3% | 10%
COc1ccc(-c2cc(OC(=O)c3cccc(C)c3)c3c(C)oc(C)c3c(=O)c2)cc1 | . | ? | i | . | 0%[9.22 µM]
CCOc1ccc(CCNC(=O)c2ccc(-c3nc(COc4ccc(C)cc4)c(C)o3)cc2)cc1 | . | i | i | . | 21%
O=C(NCc1ccc2c(c1)CCN2C(=O)c1ccc(F)cc1)c1cc2ccccc2[nH]1 | . | i | i | . | 32µM*
CO[C@H]1C[C@@H]2CC[C@@H](C)[C@@](O)(O2)C(=O)C(=O)N2CCCC[C@H]2C(=O)O[C@H]([C@H](C)C[C@@H]2CC[C@@H](O)[C@H](OC)C2)CC(=O)[C@H](C)/C=C(\C)[C@@H](O)[C@@H](OC)C(=O)[C@H](C)C[C@H](C)/C=C/C=C/C=C/1C | . | . | . | -73% | .
Cc1cc(C)cc(N=c2c([N+](=O)[O-])nn(-c3cccc(Cl)c3)n2O)c1 | i | i | i | 4% | ?
COC(=O)c1ccccc1NC(=O)CSc1nccn1C | -99%* | i | i | -1% | 3%
C/C(=N\Nc1cc(C)nc(-c2ccccc2O)n1)c1ccccc1O | i | i | i | -9% | 11µM*
CCCN(Cc1ccccc1)C(=S)NC(=O)c1ccccc1[N+](=O)[O-] | i | i | i | 18% | ?
COC(=O)c1ccc2nc(-c3ccc(C)cc3)c(Cc3ccc(C)cc3)n2c1 | i | i | i | ? | ?
COc1ccc(CCn2c3c(c(=O)[nH]c2=S)CN(C)CN3)cc1OC | . | . | . | 4% | .
CC1(C(=O)NS(=O)(=O)Cc2ccccc2)CCN1C(=O)c1ccc(C2CCCCC2)cc1 (centres undefined) | i | i | i | -46% | 20µM*
COc1ccc2c(c1)NC(c1cccnc1)=NC(c1ccc(F)cc1)=N2 | . | i | i | . | 33%
Cc1ccc(C)c2c1[nH]c1ccccc12 | i | i | i | 5% | 14µM*
Cc1ccc(OCc2ccccc2C)c([N+](=O)[O-])n1 | i | i | i | 4% | 11µM*
C=CCOc1c(Br)cc(CNc2ccc(NC(=O)C(C)C)c(OC)c2)cc1OCC | i | 14µM* | i | 10% | 10%
O=C(NCCO)[C@H](Cc1ccccc1)NC1(C(=O)NCCN2CCOCC2)CCCCC1 | . | i | . | . | .
